# Measured values published in PubChem BioAssay (NCI).
# This is part of a sample that, as a whole, favours compounds with a hit. Of some 83,000 tested, about 20% had one in any assay.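 Cell lines were cultured in 96-well plates, exposed to a single compound concentration, and assessed for percent growth 48 hours later.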 Values without a mark were called inactive. Calls of active or inactive are those of the source. How the source made its calls: active means growth percent below 10; inactive means the rest.
# Assays:
# Experiment in all cases: NCI-60 one-dose screen, 48 h (100 = growth as untreated, 0 = no growth, -100 = all killed)
# Details in all cases: 10 µM unless noted
# SR leukemia = test system: SR leukemia
# RPMI-8226 leukemia = test system: RPMI-8226 leukemia
# OVCAR-8 ovarian = test system: OVCAR-8 ovarian
# OVCAR-5 ovarian = test system: OVCAR-5 ovarian
# OVCAR-4 ovarian = test system: OVCAR-4 ovarian
# SK-OV-3 ovarian = test system: SK-OV-3 ovarian
# IGROV1 ovarian = test system: IGROV1 ovarian
# OVCAR-3 ovarian = test system: OVCAR-3 ovarian
# HS 578T breast = test system: HS 578T breast
# NCI/ADR-RES ovarian = test system: NCI/ADR-RES ovarian
Structure (SMILES),growth (SR leukemia),growth (RPMI-8226 leukemia),growth (OVCAR-8 ovarian) [%],growth (OVCAR-5 ovarian) [%],growth (OVCAR-4 ovarian),growth (SK-OV-3 ovarian) [%],growth (IGROV1 ovarian),growth (OVCAR-3 ovarian),growth (HS 578T breast),growth (NCI/ADR-RES ovarian)
CC1=C2[C@@H](CC1)[C@]1(C)O[C@@](C3CCNCC3)(C[C@H]1OC(=O)CO)[C@H]2OC(=O)/C=C/c1ccccc1,33.1%,82.3%,84.3,99.4,82.9%,106,80.3%,93.9%,58.4%,90.3%
Cc1ccc(OCCOCCOCCOc2ccc(C)n(O)c2=S)c(=S)n1O,25.6%,31.2%,39.3,38.5,20.5%,64.9,72%,15.9%,56.3%,16.4%
O=C(OCc1ccc2c(Cl)cc(Cl)c(O)c2n1)N1CCN(C(=O)c2cc3ccccc3[nH]2)CC1,25.3%,40.6%,23.8,41.3,19.6%,31.2,18.5%,30.6%,43.5%,7.03% (active)
COc1ccc2cc(-c3nc4ccc(C)cn4c3NCc3ccco3)c(=O)[nH]c2c1,31.5%,62.3%,78.5,70.8,69.3%,78.1,63.4%,89.4%,65.3%,68.7%
COc1ccc(C=Nc2c(C(=O)Nc3cccc(Cl)c3C)sc3nc(C)c(C(=O)/C=C/c4ccc(OC)cc4)cc23)cc1,30.8%,14.9%,21,31.3,58.2%,40.9,38.3%,4.94% (active),-1.89% (active),10.9%
CCN(CC)CCOc1ccc(C(=O)/C=C\c2ccc(Cl)cc2Cl)cc1,-15.4% (active),-23.9% (active),53.3,68,52.6%,43.2,32.2%,9.56% (active),66.2%,49.9%
CS(=O)(=O)Nc1cc(-c2ccc3ncnc(Nc4ccc5c(cnn5Cc5ccncc5)c4)c3c2)cnc1Cl,44.6%,64.3%,82.5,59,84.8%,54.9,0.593% (active),37%,-6.14% (active),88.2%
Nc1ncnc2c1N=C(c1ccc(Cl)cc1)CC(c1cccc(Nc3ccnc4cc(Cl)ccc34)c1)N2 (stereo not given),-12.6% (active),-20.5% (active),77.9,111,70.7%,80.5,66.7%,80.6%,68.2%,73.1%
[N-]=[N+]=NCC1OC(n2cnc3c(NC(=O)Nc4ccccc4)ncnc32)C2OC(=O)CC12 (stereo not given),90.1%,98.4%,103,95.7,106%,106,91.3%,95.1%,112%,102%
Cc1cccc(N=Nc2cccc(C)c2)c1,108%,110%,103,94.2,107%,106,102%,113%,117%,108%
COc1ccc(N/N=C/c2cn(-c3ccc(C(=O)O)cc3)nc2-c2cc3ccccc3oc2=O)cc1,44.8%,51.6%,65.4,70.2,79%,99.1,71.5%,74.1%,106%,67.6%
CNC(=O)c1cc(Oc2ccc3c(c2)sc2nc(-c4ccc(Cl)c(C(F)(F)F)c4)cn23)ccn1,41.6%,33.9%,52.5,100,65%,78,86.3%,74.2%,80.3%,60.9%
CCCCCCCCCCOC(=O)c1nn(C(C)=O)c2cc(C)c(C)cc12,98.2%,88.9%,98.5,100,0.466% (active),92.3,103%,111%,104%,98.1%
